Assay outcomes from PubChem BioAssay.
Shown are actives, neighbours in structure and some others; about 1.1% of the full set was active somewhere.
26S disassembly = blocks ATP-dependent breakdown of the yeast 26S proteasome. AID 751. inhibition of disassembly, % (no concentration beside the values). 24,000 tested, 0.2% active. anti-FLAG beads, GFP-proteasome disassembly, flow cytometry;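 active = inhibition of disassembly above about 33%, limit read from the data; inconclusive = likely self-fluorescent, control bead median signal at least 40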;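 also: plate controls were ATP control with full disassembly for no effect and ATP-gamma-S intact proteasomes for full effect; higher percent means more bead fluorescence retained so stronger block of disassembly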
VLA-4 allo ag = allosterically activates the human VLA-4 integrin; AID 528; activation, % at 10 µM (by protocol); 24,000 tested, under 10 active; P13612; Jurkat cells, LDV-FITC binding, flow cytometry;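 active = fluorescent ligand binding to cells raised by more than 40% of the manganese-induced maximum; inconclusive = compound's own fluorescence above 85% of the ligand control signal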;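 also: 0% = ligand binding without compound and 100% = manganese-stimulated maximal binding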
Target sequence (P13612 whole entry, looked up): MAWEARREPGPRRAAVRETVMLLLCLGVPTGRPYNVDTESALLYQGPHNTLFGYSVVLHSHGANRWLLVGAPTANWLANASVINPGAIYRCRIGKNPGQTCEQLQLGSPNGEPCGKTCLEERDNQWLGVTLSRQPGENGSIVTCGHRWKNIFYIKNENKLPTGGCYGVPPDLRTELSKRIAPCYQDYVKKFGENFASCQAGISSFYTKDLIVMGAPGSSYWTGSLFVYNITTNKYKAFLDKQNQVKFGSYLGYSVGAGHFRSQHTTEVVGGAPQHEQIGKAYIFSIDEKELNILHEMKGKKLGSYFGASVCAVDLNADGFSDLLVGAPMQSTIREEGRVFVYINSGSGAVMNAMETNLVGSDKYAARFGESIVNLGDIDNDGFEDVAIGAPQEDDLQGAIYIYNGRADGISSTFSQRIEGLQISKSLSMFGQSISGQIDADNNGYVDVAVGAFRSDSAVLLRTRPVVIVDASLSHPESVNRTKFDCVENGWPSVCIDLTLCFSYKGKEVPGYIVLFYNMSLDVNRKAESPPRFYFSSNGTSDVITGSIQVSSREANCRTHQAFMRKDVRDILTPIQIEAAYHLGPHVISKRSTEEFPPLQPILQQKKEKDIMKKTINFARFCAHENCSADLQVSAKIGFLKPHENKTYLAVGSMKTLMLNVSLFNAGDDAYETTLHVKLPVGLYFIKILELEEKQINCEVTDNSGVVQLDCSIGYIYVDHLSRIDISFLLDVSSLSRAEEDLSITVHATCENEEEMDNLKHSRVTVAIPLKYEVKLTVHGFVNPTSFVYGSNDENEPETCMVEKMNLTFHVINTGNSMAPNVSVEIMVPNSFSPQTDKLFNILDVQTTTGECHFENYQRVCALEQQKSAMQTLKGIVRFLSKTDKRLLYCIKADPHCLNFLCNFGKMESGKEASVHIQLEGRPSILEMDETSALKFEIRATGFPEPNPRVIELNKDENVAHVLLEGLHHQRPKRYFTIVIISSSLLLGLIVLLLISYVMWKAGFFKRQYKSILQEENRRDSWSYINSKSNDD
VLA-4 antagonist = inhibitors of LDV-FITC ligand binding to Mn2+-activated human VLA-4 integrin. 24,000 tested, 0.2% active. Jurkat cells, LDV-FITC binding with Mn2+, flow cytometry; 100% = Mn2+-driven binding gain fully reversed. inhibition, % at 10 µM (by protocol). P13612;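 active = inhibition above 50%; inconclusive = compound itself fluorescent, judged against control cell fluorescence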;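 also: 0% = Mn2+ stimulated cells lacking compound and 100% = ligand binding without Mn2+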
Jurkat autofluor = counter-screen for VLA-4 integrin: compound autofluorescence in Jurkat cells; AID 576; flow cytometry; hits give high values; 1 = vehicle-only cell background; 24,000 tested, 0.61% active; fluorescence ratio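 (tested at 10 µM compound in the well)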;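 active = fluorescence ratio above 2.44, which is 1 plus 3 SD of all ratios; inconclusive = signal too bright to measure linearly, ratio around 10 or more; inactive = fluorescence ratio below 2.44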;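 also: green fluorescence of cells measured with 488 nm excitation and 530 nm emission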
Starred values were filed as active, the others as inactive; ? = inconclusive.

SMILES	26S disassembly	VLA-4 allo ag	VLA-4 antagonist	Jurkat autofluor
CC(C)N=c1cc2n(-c3ccc(Cl)cc3)c3ccccc3nc-2cc1Nc1ccc(Cl)cc1	-1.1	?	?	3.9*
Cc1n[nH]c(C)c1S(=O)(=O)N1CCCC(C(=O)NC2CCCc3ccccc32)C1 (configuration not stated)	0.7	?	?	2.45*
Cn1c2ccccc2c(=O)n2c(=O)c3ccccc3cc12	1.4	0.0	1.0	1.01
O=C(Cn1c(=O)oc2ccccc21)N1CCN(c2ccccc2)CC1	2.5	?	?	2.53*
CCOC(=O)N1CCC(NS(=O)(=O)c2ccc3c(c2)OCC(=O)N3)CC1	0.4	-6.0	4.0	1.09
O=C(CCn1c(=O)oc2ccccc21)N1CCN(c2ccccc2F)CC1	1.3	0.0	-12.0	1.05
CCOC(=O)N1CCC(NS(=O)(=O)c2cc3c(cc2Cl)NC(=O)CO3)CC1	0.1	?	?	5.09*
CCNc1c2c3c(cccc3n(C)c1=O)C(=O)c1ccccc1-2	58.8*	?	?	9.82*
Cc1cccc(-c2noc(CN(C(=O)c3c(-c4ccccc4Cl)noc3C)C(C)C)n2)c1	2.2	-15.0	59.0*	1.05
CC1=C(C(=O)N2CCc3ccccc32)C2(CCC(C)CC2)OC1=O (configuration not stated)	2.9	?	?	6.03*
CC(C)c1ccc(-c2nc(N3CCOCC3)[nH]c(=O)c2C#N)cc1	0.5	1.0	-14.0	1.24
C/C(O)=c1/ccc2cccc3nc(C)nc1c23	17.0	?	?	3.5*
COc1ccc(CNC(=O)c2ccc3c(c2)N(C)C(=O)CS3=O)cc1 (configuration not stated)	-0.8	1.0	-16.0	0.99
N#Cc1c(-c2ccco2)cc(C2CC2)nc1SCC(=O)c1ccccc1	1.4	?	?	2.5*
Cc1cc(N2CCN(C3CCCCC3)CC2)n2nc(C)nc2n1	0.1	?	?	1.61
CN1CCc2c(sc3c2C(=O)NC(c2ccc(-c4cccc(Cl)c4)o2)N3)C1 (configuration not stated)	8.0	?	0.0	9.9*
COc1ccc(C2C=C(c3ccc(Br)s3)Nc3ncnn32)cc1OC (configuration not stated)	3.6	?	?	3.32*
CC1=C(C(=O)N2CCCCC2)C2(CCC(C)CC2)OC1=O (configuration not stated)	-0.3	3.0	1.7	0.98
Cc1ccc(CCNC(=O)CN2C(=O)COc3ccccc32)cc1	-0.8	3.0	62.0*	1.05
CC(=O)N1c2ccc(S(=O)(=O)CCC(=O)O)cc2CC1C (configuration not stated)	-0.9	-3.0	61.0*	1.06
CC1Cc2ccccc2N1S(=O)(=O)c1cnc[nH]1 (configuration not stated)	3.5	?	?	1.46
CN1CCc2c(sc3c2c(=O)n(-c2cccc(Cl)c2)c2nncn32)C1	29.5	-0.5	-10.5	1.11
Cc1cc(NC(=O)CC(CN(C)S(=O)(=O)c2ccccc2)c2ccccc2)no1 (configuration not stated)	3.3	-3.0	7.0	1.05
Cc1ccsc1C1NC(=O)c2c(sc3c2CCN(C)C3)N1 (configuration not stated)	2.8	?	?	2.37
CSc1ccc(C2NC(=O)c3c(sc4c3CCN(C)C4)N2)cc1 (configuration not stated)	4.1	?	?	4.72*
SMILES	26S disassembly	VLA-4 allo ag	VLA-4 antagonist	Jurkat autofluor
CCOC(=O)N1CCN(C(=O)CCc2ccc(S(=O)(=O)NCCc3ccccc3)cc2)CC1	-2.1	-5.0	-3.0	1.03
O=S(=O)(c1cnc[nH]1)N1CCc2ccccc21	2.5	?	?	3.08*
Cc1ccc2c(c1)N(CCC(=O)NCCCOC(C)C)C(=O)C(C)O2 (configuration not stated)	1.1	-3.0	-2.0	1
CCOC1(C(F)(F)F)NC(=O)N(Cc2ccc(OC)cc2)C1=O (configuration not stated)	0.4	2.0	-1.0	1.02
O=S1(=O)C=C(Sc2nc3cc(Cl)ccc3o2)c2ccccc21	12.9	?	?	9.62*
CC1CCCN(C(=O)Cn2c(-c3nonc3N)nc3ccccc32)C1 (configuration not stated)	-3.2	?	?	3.04*
O=C(C1CCN(c2ccc(N3CCOCC3)nn2)CC1)N1CCN(c2ccc(F)cc2)CC1	-1.7	5.0	9.0	1.04
CCOC(=O)c1ccccc1NC(=O)Cn1c(-c2nonc2N)nc2ccccc21	6.8	?	?	1.32
COc1ccccc1-n1nnnc1SCc1cc2c(cc1Br)OCO2	0.1	-1.0	0.5	1
